Shown are actives, neighbours in structure and some others; about 4.1% of the full set was active somewhere.
FMDV antiviral – blocks foot and mouth disease virus; FMDV antiviral cell-based qHTS; Potency, µM (highest dose often 57.9 µM), most hits filed as inhibitors; AID 1159524; 410,000 tested, 1.2% active; calls by dose curve; tested in HEK293T cells; also: read-out not given here; nearly all actives have a fitted effect of over 45% in size
AMA1-RON2 inh – inhibitors of Plasmodium falciparum AMA1-RON2 interaction; Potency, µM (highest dose often 58.2 µM), hits mostly inhibitors; 360,000 tested, 0.2% active; AlphaScreen AMA1-biotinylated RON2 peptide binding; also: nearly all actives have a fitted effect of over 45% in size
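AMA1 (3D7) with his tag at 25 nM final met compounds first, then biotinylated RON2 peptide at 25 nM; detection used donor plus acceptor beads, 10 µg/mL apiece, read by AlphaScreen after 30 min at room temperature.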
AmpC inh detg – AmpC beta-lactamase inhibition with detergent present; P00811; AmpC hydrolysis of nitrocefin, absorbance 480 nm, 0.01% Triton; Potency, µM (series often up to 114 µM), actives largely listed as inhibitors; 370,000 tested, 0.041% active; also: nearly all actives have a fitted effect of over 25% in size
Target sequence (P00811 whole entry, looked up): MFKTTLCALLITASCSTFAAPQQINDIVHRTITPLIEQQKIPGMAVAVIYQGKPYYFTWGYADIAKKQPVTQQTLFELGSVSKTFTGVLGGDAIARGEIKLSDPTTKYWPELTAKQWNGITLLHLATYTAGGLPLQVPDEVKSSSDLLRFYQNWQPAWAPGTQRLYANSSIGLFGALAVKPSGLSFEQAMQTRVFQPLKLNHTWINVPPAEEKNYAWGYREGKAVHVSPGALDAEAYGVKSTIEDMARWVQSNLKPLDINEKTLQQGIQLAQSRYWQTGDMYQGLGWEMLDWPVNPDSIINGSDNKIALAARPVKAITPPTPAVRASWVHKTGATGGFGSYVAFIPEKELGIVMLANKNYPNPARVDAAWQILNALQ
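20 mM phosphate pH 7.0 + 0.01% (detergent screen) or 0.0001% Triton X-100; 5.3 nM AmpC reagent; cpd preinc 15 min RT; nitrocefin (800 uM stock) to start; A480 q20 s × 4 min; Activity was normalised to no-enzyme and no-compound control wells.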
AmpC inh no detg – blocks E. coli AmpC beta-lactamase in detergent-free assay. Potency, µM (doses to about 57.1 µM), usual class: inhibitors. 330,000 tested, 0.52% active. P00811. AID 485341. AmpC nitrocefin hydrolysis, absorbance 480 nm, 0.0001% Triton; also: nearly all actives have a fitted effect of over 20% in size
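20 mM phosphate pH 7.0 + 0.01% (detergent screen) or 0.0001% Triton X-100; 5.3 nM AmpC reagent; cpd preinc 15 min RT; nitrocefin (800 uM stock) to start; A480 q20 s × 4 min; Activity was normalised to no-enzyme and no-compound control wells.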
Sm TGR inh – S. mansoni TGR enzyme inhibition; purified TGR, DTNB reduction, TNB absorbance 405 nm; Potency, µM (series often up to 114 µM), actives largely listed as inhibitors; 360,000 tested, 3% active; Q962Y6; also: nearly all actives have a fitted effect of over 60% in size
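Kinetic colorimetric format: TGR-catalysed, NADPH-driven DTNB reduction monitored via TNB absorbance. Enzyme dispensed at 20 nM; compound exposure 15 min at room temperature before reaction start.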
Of the large screens only hits and unclear results are named; the others gave an inactive call. Unless noted, calls follow the shape of the dose curve; as a rule, active = well fitted curve in the direction sought with a large enough effect; inconclusive = small, poorly fitted or top-dose-only effect, or another doubt; inactive = no such curve, though single readings can be large; an effect the other way counts as inactive or inconclusive.

CCCN(CC1CC1)C(=O)CSc1nnc(-c2ccco2)n1N	Sm TGR inh 50.1µM (no result: FMDV antiviral, AMA1-RON2 inh)
COCC(=O)N1CCC2(CC1)CN(C(=O)Nc1ccccc1)C2	none (no result: AMA1-RON2 inh, AmpC inh detg, AmpC inh no detg, Sm TGR inh)
COc1ccc(CC(=O)N2CCc3cc(OC)c(OC)cc3C2COc2ccc(F)cc2)cc1 (stereo not given)	none (no result: AMA1-RON2 inh, AmpC inh no detg)
COc1cc(CN2CCN(C(=O)CC(C)C)CC2)cc(OC)c1O	Sm TGR inh 13µM (no result: FMDV antiviral)
CC1=C(C)/C(=N/OC(=O)c2cccc([N+](=O)[O-])c2)C=CC1=O	FMDV antiviral inconclusive, AmpC inh detg inconclusive, Sm TGR inh 11.2µM
Cc1c(C(=O)NCCC2CCCN2C)cnn1-c1nccc(-c2ccccc2F)n1 (stereo not given)	none (no result: AMA1-RON2 inh, AmpC inh detg, AmpC inh no detg, Sm TGR inh)
COc1ccc(CNC(=O)Cn2c(=O)nc(-c3ccccc3)c3cc(Cl)ccc32)cc1OC	none (no result: AMA1-RON2 inh, AmpC inh no detg)
NC1(C#Cc2ccc3oc(=O)c(-n4cc(-c5ccsc5)nn4)cc3c2)CCCCC1	Sm TGR inh 56µM
COc1cccc(N=Cc2nc(-c3ccccc3)oc2OC(C)=O)c1	Sm TGR inh 10µM
O=C1c2ccccc2NC(c2ccc(Br)o2)N1O (stereo not given)	Sm TGR inh 11µM (no result: AMA1-RON2 inh)
O=C(CCl)Nc1cccc(S(=O)(=O)N2CCCCCC2)c1	FMDV antiviral 25µM, Sm TGR inh 11µM
c1ccc2c(c1)ncc1cccn12	none (no result: FMDV antiviral)
OCc1nc2ccccc2n1CC(O)Cn1ccc2ccccc21 (stereo not given)	FMDV antiviral 28.2µM
Cc1ccc(N2CCOCC2)c2c1C(=O)c1ccccc1C2=O	FMDV antiviral inconclusive, AMA1-RON2 inh 14.1µM
Cc1c(C(=O)NCc2ccccc2)sc2nc3n(c(=O)c12)CCCCC3	Sm TGR inh inconclusive (no result: AMA1-RON2 inh, AmpC inh no detg)
CC(C)C(=O)Nc1nc2cc3c(cc2s1)OCO3	AmpC inh detg inconclusive, AmpC inh no detg 10µM
CN(C)c1ccc(/C=N/Nc2cccc(C(=O)O)c2)cc1	FMDV antiviral 4µM
COc1ccc(CC(=O)Nc2ccc(S(=O)(=O)N(C)C3CCN(C)CC3)cc2)cc1	none
C#CCOCCOCCOCCNc1nc(N2CCN(C(=O)[C@H](CCC(=O)O)n3cc(C(N)Cc4ccc(O)cc4)nn3)CC2)nc(N2CCN(C(=O)[C@H](CCC(=O)O)n3cc(C(N)[C@H](C)CC)nn3)CC2)n1 (stereo not given in full)	Sm TGR inh inconclusive
COC(=O)C1=C(C)N(Cc2ccccc2)C(=O)/C1=C\c1ccco1	Sm TGR inh 8.9µM
O=C(Nc1ccc(CN2CCOCC2)cc1)c1ccc(Cl)cc1	none
CCCCCCn1c(N2CCC(C)CC2)nc2c1c(=O)[nH]c(=O)n2C	FMDV antiviral 20µM
O=C(c1cc2c(=O)oc3ccccc3c2s1)N1CCN(c2cccc(Cl)c2)CC1	AmpC inh detg inconclusive (no result: AMA1-RON2 inh, AmpC inh no detg)
CC(=O)Nc1cccc(C(=O)/C=C/c2ccc(/C=C/C(=O)c3cccc(NC(C)=O)c3)cc2)c1	none (no result: FMDV antiviral, AMA1-RON2 inh)
COc1ccc(CCNC(=S)NC(=O)c2ccccc2)cc1C	AmpC inh no detg 11.2µM, Sm TGR inh 3.55µM
COc1ccc(S(=O)(=O)n2nc(C)c(S(=O)(=O)N3CCCCC3)c2C)cc1	none (no result: AMA1-RON2 inh, AmpC inh no detg)
CN(CCC#N)C(=O)CSc1nnc(-c2ccco2)n1N	none
COc1ccc2c(c1)c(=O)c(C(=O)c1ccc(C)cc1)cn2CC(=O)Nc1ccc(F)cc1	AmpC inh detg inconclusive, AmpC inh no detg 18µM
COC(=O)c1ccccc1NC(=O)c1sc(Cl)nc1C	none
Cc1ccc(CNC(=O)C(NS(=O)(=O)c2cccs2)C(C)C)cc1 (stereo not given)	none
FC(F)(F)c1ccc2c(c1)N(CCCN1CCN(CCCl)CC1)c1ccccc1S2	FMDV antiviral 11.2µM, AMA1-RON2 inh inconclusive
Cc1cccc(C(=O)Nc2ccc(OCc3cc(=O)n4ccsc4n3)cc2)c1	none (no result: AMA1-RON2 inh, AmpC inh no detg)
Cc1cc(C)c2oc(C(=O)Nc3sc4c(c3C(=O)NCc3ccco3)CCCC4)cc(=O)c2c1	none (no result: AMA1-RON2 inh, AmpC inh no detg)
COc1ccc(CCNc2ncnc3c2cnn3-c2ccc(C)c(Cl)c2)cc1	none (no result: AMA1-RON2 inh, AmpC inh no detg)
CC(=O)N1CCC2(CC1)CN(c1ccccn1)C2	none (no result: AMA1-RON2 inh, AmpC inh detg, AmpC inh no detg, Sm TGR inh)
CCc1ccc(-c2nc(CS(=O)CC(=O)NCCCN3CCOCC3)c(C)o2)cc1 (stereo not given)	FMDV antiviral inconclusive, Sm TGR inh 35µM
CCOC(=O)c1cccc(NC(=O)C2CCN(S(=O)(=O)c3cccs3)CC2)c1	FMDV antiviral 25µM
CC(=O)c1ccccc1Oc1nc(CN2CCOCC2)nc2scc(-c3cccs3)c12	FMDV antiviral inconclusive, Sm TGR inh 45µM
Cc1ccc2nc(-c3cc(NC(=O)COc4ccc(C)c(C)c4)ccc3Cl)oc2c1	none (no result: AMA1-RON2 inh, AmpC inh no detg)
CCOC(=O)c1cnc2ccc(OCC)cc2c1NCc1ccccc1OC	FMDV antiviral 18µM
O=c1[nH]c2ccc(Br)cc2c(-c2ccccc2)c1N1CCOCC1	AmpC inh detg inconclusive, AmpC inh no detg 1µM
Cc1cc(NO)c(C(C)C)cc1N=O	FMDV antiviral 22µM
CCC(O)(CC)C(=O)NN(C(=O)CCl)c1ccccc1	FMDV antiviral inconclusive, Sm TGR inh 22µM
C/C(=N\NC(=O)c1ccc(CSc2nc(C)cc(C)n2)cc1)c1ccco1	Sm TGR inh 44.7µM
CCOC(=O)C1CCN(C(c2ccccn2)c2c(C)[nH]c3ccccc23)CC1 (stereo not given)	Sm TGR inh 0.282µM
Cc1ccc(CNC(=O)c2cc3c(=O)n(C)c4ccccc4c3n2C)o1	AmpC inh detg inconclusive
COCC(=O)Nc1cc(C(=O)N2CCc3c([nH]c4ccccc34)C2)cc2nc(-c3ccccc3)n(C)c12	none (no result: AMA1-RON2 inh, AmpC inh detg, AmpC inh no detg, Sm TGR inh)
O=C(Cc1cccs1)N/N=C/C=C/c1ccco1	AmpC inh detg inconclusive, Sm TGR inh 4µM
CC(=O)NNC(=S)NCCc1ccccc1	none
O=C(CCC1N=C2c3ccccc3N=C(SCc3ccc(Cl)cc3)N2C1=O)NC1CCCCC1 (stereo not given)	none (no result: AMA1-RON2 inh, AmpC inh no detg)
O=C(CN(c1ccc(Cl)cc1)S(=O)(=O)c1ccc(Cl)c([N+](=O)[O-])c1)NCCc1ccccc1	none (no result: Sm TGR inh)
Cc1sc(NC(=O)c2ccco2)c(C(c2cccnc2)N2CCN(c3ccc(F)cc3)CC2)c1C (stereo not given)	FMDV antiviral inconclusive, AMA1-RON2 inh inconclusive, Sm TGR inh 22.4µM
NS(=O)(=O)c1ccc(CCNc2ncnc3sccc23)cc1	FMDV antiviral inconclusive
COc1ccc(CNC(=S)Nc2cccc(C)c2)cc1	none
CCc1ccc(OC(=O)CSc2nnc(-c3ccc(OC)c(OC)c3)o2)cc1	none (no result: AMA1-RON2 inh, AmpC inh no detg)
Cc1cc(C)c2c(=O)cc(C(=O)Nc3c(C)n(C)n(-c4ccccc4)c3=O)oc2c1	none (no result: AMA1-RON2 inh, AmpC inh no detg)
O=C(Nc1ccccc1)NN(C(=O)CCl)c1ccccc1	FMDV antiviral 20µM, Sm TGR inh 3.5µM
CN(C(=O)C=Cc1ccco1)c1ccccc1	none (no result: AmpC inh detg, AmpC inh no detg, Sm TGR inh)
COc1ccc(-c2nnc(SCC(=O)N(Cc3ccccc3)C(C)(C)C)o2)cc1OC	FMDV antiviral 11.2µM
COc1ccc(C2(CNC(=O)C(=O)Nc3ccc(C)c(Cl)c3)CCCC2)cc1OC	FMDV antiviral inconclusive (no result: AMA1-RON2 inh, AmpC inh no detg)
Cc1cc2ccccn2c1C(C[N+](=O)[O-])c1ccc(N(C)C)cc1 (stereo not given)	AMA1-RON2 inh inconclusive, Sm TGR inh inconclusive
Cc1ccc(C(=O)Nc2cnn(-c3ccc(C(=O)NCc4nc(-c5ccccc5)n[nH]4)cc3)c2)c(C)c1	none (no result: AMA1-RON2 inh, AmpC inh detg, AmpC inh no detg, Sm TGR inh)
CCn1c(=O)cc(OCC(=O)Nc2nc(C)cs2)c2ccccc21	AmpC inh no detg 50µM
